Measured values taken from ChEMBL document CHEMBL3988442, “University of Dundee, Small-Polar-MMV Screening Library” (2021).
Among all 48,000 compounds or so, about 13,000 (27%) showed an effect of 50% or more. Some of the results follow.

System: Wolbachia pipientis
Assay: Anti-Wolbachia Cell-Based Screen
Format: functional
Design: scale not given: in the data most compounds retested in dose-response had high values
Conditions: 5 µM

Q: With `c1ccc(-c2nccc(N3CCc4c(ncn4C4CC4)C3)n2)cc1` as the molecule, how does the “Percent Effect” value read?
A: Its value is -6.711%.

Q: For `Cc1occc1C(=O)NCC(=O)NCCOc1cccc(Cl)c1`, which “Percent Effect” value is on record?
A: Its value is 23.6%.

Q: `CCOc1ccc(C#N)cc1NC(=O)N1CCOC(C(N)=O)C1` (stereo not drawn) was tested. Which “Percent Effect” value did it give?
A: Its value is 8.32%.

Q: With `c1ccc(CCN2CCCC(Cn3ccnc3)C2)cc1` (stereo not drawn) as the molecule, how does the “Percent Effect” value read?
A: Its value is -0.01768%.

Q: How did the “Percent Effect” value turn out when `Cc1nc(C)c2c(n1)CCN(C(=O)C1(C#N)CC1)CC2` was run?
A: Its value is -4.604%.

Q: `Cn1ccnc1COc1ccc(CSc2nnnn2C2CC2)cc1` was tested. Which “Percent Effect” value did it give?
A: Its value is -14.27%.

Q: For `c1ccc(Cc2noc(CN3CCCC(Cn4cncn4)C3)n2)cc1` (stereo not drawn), which “Percent Effect” value is on record?
A: The value was 97.1%.

Q: With `O=C(CCc1nccs1)N1CCC(N2CCNC2=O)CC1` as the molecule, how does the “Percent Effect” value read?
A: The value was -13.84%.

Q: For `O=C(O)C(F)(F)F.O=C(c1cscn1)N1CCc2c(COCC3CC3)cncc2C1`, which “Percent Effect” value is on record?
A: Its value is 89.35%.

Q: For `CCn1cc(-c2nn3c(C(F)(F)F)nnc3s2)cn1`, which “Percent Effect” value is on record?
A: Its value is 71.37%.

Q: For `CCc1cnc(CN(C(C)=O)C2CCN(CCc3cccs3)C2)o1` (stereo not drawn), which “Percent Effect” value is on record?
A: Its value is 1.615%.

Q: `COCCN1CCCC(O)(CN2CCN(Cc3ccncc3)CC2)C1=O` (stereo not drawn) was tested. Which “Percent Effect” value did it give?
A: Its value is -1.626%.

Q: For `Cl.Nc1ncc(-c2csc(NC(=O)C[C@H]3COCCN3)n2)cn1`, which “Percent Effect” value is on record?
A: The value was 103.3%.

Q: `CC(C)SCC(=O)N1CCc2c(nc(N(C)C)nc2N(C)C)C1` was tested. Which “Percent Effect” value did it give?
A: Its value is -6.369%.

Q: With `COCC(=O)N1CC[C@@H]2O[C@@H](COCC3CCOCC3)CC[C@@H]21` as the molecule, how does the “Percent Effect” value read?
A: The value was -13.21%.

Q: How did the “Percent Effect” value turn out when `Cc1c(C2CCCN(C(=O)C3CC3)C2)n2c(nc1=O)CCC2.Cl` (stereo not drawn) was run?
A: Its value is 11.8%.

Q: Which “Percent Effect” value does the source give for `Cc1nc(C(=O)N2CCc3[nH]nc(Nc4ccccc4)c3C2)co1` here?
A: The value was 140.3%.

Q: `COc1ccc(-c2cc(C(=O)NCCn3ccnc3)n(C)n2)cc1` was tested. Which “Percent Effect” value did it give?
A: The value was 156.8%.

Q: Which “Percent Effect” value does the source give for `CC(C)c1cnc(CN2CCCC(c3ccn[nH]3)C2)o1` (stereo not drawn) here?
A: Its value is -28.34%.

Q: Which “Percent Effect” value does the source give for `Cc1cccc(N2CCC3(CCCC(=O)N3)CC2)n1.O=C(O)C(F)(F)F` here?
A: Its value is -22.27%.

Q: How did the “Percent Effect” value turn out when `Cc1ccc(CSc2nc(N)cc(NCCC(N)=O)n2)cc1` was run?
A: The value was -9.969%.

Q: Which “Percent Effect” value does the source give for `CN1C(=O)[C@H]2CC[C@@H]1CN(Cc1cccc(OCc3ccccn3)c1)C2` here?
A: The value was -0.7428%.

Q: With `O=C(O)C(F)(F)F.O=S(=O)(C1CC1)N1CCO[C@H]2[C@H](OCCN3CCCC3)CC[C@@H]21` as the molecule, how does the “Percent Effect” value read?
A: The value was -18.3%.

Q: Which “Percent Effect” value does the source give for `CNC(=O)c1ccc(C2CN(C(=O)c3scnc3C)CCO2)nc1` (stereo not drawn) here?
A: Its value is 111.8%.

Q: How did the “Percent Effect” value turn out when `CCc1ccc(C(=O)N2CCCn3nnc(Cn4cccn4)c3C2)cc1` was run?
A: Its value is 1.938%.

Q: With `O=C(NC1CCC(O)CC1)c1cnc2c(cnn2C2CCCC2)c1` (stereo not drawn) as the molecule, how does the “Percent Effect” value read?
A: Its value is -3.379%.

Q: Which “Percent Effect” value does the source give for `O=C(NC1CC1)N1CCc2ccc(=O)n(Cc3ccncc3)c2CC1` here?
A: Its value is 23.4%.

Q: `CNC(=O)C(C)(C)N(C)C(=O)c1cc(COc2ccccc2OC)[nH]n1` was tested. Which “Percent Effect” value did it give?
A: The value was -2.904%.

Q: With `Cc1ncc(C(=O)N2CC[C@@]3(O)CCN(C4CCCCC4)C[C@H]3C2)cn1` as the molecule, how does the “Percent Effect” value read?
A: Its value is 8.568%.

Q: `OC1CCN(Cc2c(-c3ccco3)[nH]c3ncccc23)CC1` was tested. Which “Percent Effect” value did it give?
A: The value was 97.96%.

Q: How did the “Percent Effect” value turn out when `O=C(c1cc2cccc(F)c2[nH]1)N1C[C@@H](O)[C@H](N2CCCC2)C1` was run?
A: Its value is 132.3%.

Q: Which “Percent Effect” value does the source give for `CCCn1cc(Cl)c(C(=O)N2C[C@@H](O)[C@H](Oc3ccccc3)C2)n1` here?
A: The value was 77.97%.

Q: With `COCCN1C[C@H]2CN(C(=O)NCc3ccccc3)CCN2C1=O` as the molecule, how does the “Percent Effect” value read?
A: Its value is 8.785%.

Q: `Cc1nnc(CCNC(=O)C(c2ccc(F)cc2)N(C)C)[nH]1` (stereo not drawn) was tested. Which “Percent Effect” value did it give?
A: The value was 15.69%.

Q: For `CC(C)=CCS(=O)(=O)Cc1ccn(-c2cccc(F)c2)n1`, which “Percent Effect” value is on record?
A: Its value is -8.164%.

Q: `Cn1ccnc1C(=O)N1CCC(Cn2cc(-c3ccsc3)nn2)CC1` was tested. Which “Percent Effect” value did it give?
A: The value was 0.3036%.

Q: How did the “Percent Effect” value turn out when `O=C(O)c1nnn(Cc2cccc(C(F)(F)F)c2)c1-c1cccnc1` was run?
A: Its value is 14.53%.

Q: With `O=C(CCn1cccn1)N1CCC(C2CCN(c3ncccn3)CC2)C1` (stereo not drawn) as the molecule, how does the “Percent Effect” value read?
A: Its value is 0.2616%.

Q: For `COCCNS(=O)(=O)c1cccc2c1CN(C(=O)c1cc(C)on1)CC2`, which “Percent Effect” value is on record?
A: The value was -0.4963%.

Q: Which “Percent Effect” value does the source give for `CCCS(=O)(=O)c1ccc(N2CCN(Cc3ccccc3)CC2)nn1` here?
A: Its value is 5.683%.

Q: How did the “Percent Effect” value turn out when `Cc1ccccc1C1(CNC(=O)c2cccc(S(C)(=O)=O)c2)CC1` was run?
A: The value was 2.045%.

Q: Which “Percent Effect” value does the source give for `FC(F)(F)c1ccccc1CCC1CCCN(Cc2cscn2)C1` (stereo not drawn) here?
A: The value was 15.59%.

Q: For `Cc1ccc(NC2CCCN(C3Cc4ccccc4C3)C2)nn1` (stereo not drawn), which “Percent Effect” value is on record?
A: Its value is -17.09%.

Q: `CCCS(=O)(=O)N1CCC2(CC1)CC(=O)N(CCCc1ccccc1)C2` was tested. Which “Percent Effect” value did it give?
A: The value was 8.339%.

Q: For `O=C(O)C(F)(F)F.O=C1C[C@H]2[C@@H](CCN2C(=O)c2ccccc2)N1CCN1CCOCC1`, which “Percent Effect” value is on record?
A: Its value is -5.805%.

Q: With `O=C(NCC1CC1)[C@@H]1CC[C@@H]2[C@@H](CCN2CCOCc2ccccc2)O1` as the molecule, how does the “Percent Effect” value read?
A: Its value is -46.75%.

Q: With `O=C(C1CCCN1Cc1nc(-c2ccco2)no1)N1CCSCC1` (stereo not drawn) as the molecule, how does the “Percent Effect” value read?
A: Its value is 97.23%.

Q: With `CC(C)CNC(=O)CCN1C(=O)CCc2cc(F)ccc21` as the molecule, how does the “Percent Effect” value read?
A: Its value is -21.96%.

Q: With `O=c1n(CCn2cccc2)nc(C2CCNCC2)n1Cc1ccccc1` as the molecule, how does the “Percent Effect” value read?
A: The value was -16.93%.

Q: With `CCCS(=O)(=O)N1CCC(Nc2c(F)cc(C#N)cc2F)CC1` as the molecule, how does the “Percent Effect” value read?
A: The value was 13.62%.

Q: `CCCNC(=O)c1cc(OC)c(OC)cc1N(C)S(C)(=O)=O` was tested. Which “Percent Effect” value did it give?
A: Its value is -23.04%.

Q: With `O=C(C1CCCC1)N1CC2(CCNC2)OCc2ccccc21` (stereo not drawn) as the molecule, how does the “Percent Effect” value read?
A: Its value is 106%.

Q: How did the “Percent Effect” value turn out when `CCn1c(C2CCNCC2)nn(CCn2ccc(C)n2)c1=O` was run?
A: The value was 83.74%.

Q: How did the “Percent Effect” value turn out when `Cc1n[nH]c(C)c1-c1nccnc1CC1CCCN(C)C1` (stereo not drawn) was run?
A: The value was 113%.

Q: `CN1CC(c2ccccc2)C2(CCN(C(=O)c3cccn3C)CC2)C1=O` (stereo not drawn) was tested. Which “Percent Effect” value did it give?
A: Its value is -2.229%.

Q: `Cn1nnc2cc(C(=O)NS(=O)(=O)Cc3ccc(F)cc3)ccc21` was tested. Which “Percent Effect” value did it give?
A: Its value is -12.26%.

Q: With `COCc1cccc(NC(=O)N(C)Cc2ncc(C)c(OC)c2C)c1` as the molecule, how does the “Percent Effect” value read?
A: The value was -2.673%.

Q: Which “Percent Effect” value does the source give for `Cc1nonc1C1CCCN1C(=O)c1cc2n(n1)CCCNC2` (stereo not drawn) here?
A: Its value is -3.031%.

Q: With `O=C(Nc1ccc(CN2CCOCC2)cc1)c1nccn2ccnc12` as the molecule, how does the “Percent Effect” value read?
A: Its value is -3.19%.

Q: `O=C(NCc1cc2n(n1)CCCNC2)C1(c2ccc(Cl)cc2)CCC1` was tested. Which “Percent Effect” value did it give?
A: The value was 14.56%.

Q: How did the “Percent Effect” value turn out when `O=C(O)C(F)(F)F.c1ccc(-c2ccc3nc(C4CCN(CC5CC5)CC4)nn3c2)cc1` was run?
A: Its value is 21.53%.

Q: With `O=C(C1CC1)N1CCN(C(=O)C2CC(=O)N(c3ccccc3Br)C2)CC1` (stereo not drawn) as the molecule, how does the “Percent Effect” value read?
A: Its value is 9.914%.

Q: How did the “Percent Effect” value turn out when `CN(CCCc1cc(-c2ccccc2)n[nH]1)C(=O)CCCn1cncn1` was run?
A: Its value is 1.593%.
